# Targets with a hit are over-represented here; the source holds about 7,900 in all. About 0.6% of all pairs of compound and target were hits. A number with no mark means an inactive call.
# Assays:
# Experiment in all cases: log2 fold change, soluble protein after heating vs DMSO (PISA); higher = thermal stabilisation; K562 cells, 10 uM, 30 min; active = over 0.2 and 3.5 SD of the protein, either way, in both replicates (recomputed)
# bafetinib = compound: Cc1ccc(NC(=O)c2ccc(CN3CC[C@H](N(C)C)C3)c(C(F)(F)F)c2)cc1Nc1nccc(-c2cncnc2)n1 [bafetinib]
# Outline: (§1)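 K562 cells at 2×10^6 cells/mL were exposed to 10 μM compound for 30 min, then aliquots were heated for 3 min across 48°C-58°C, pooled, and extracted in PBS containing 0.5% NP-40 at 4°C. The supernatant after 21,000xg for 90 min was taken as soluble protein and measured by TMTpro 16plex LC-MS/MS with channel sums equalised. Thermal stability is reported relative to control samples, with values from duplicates. Fold changes are given on a log2 scale.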
# [1] = compound: Cc1cccc(CC(=O)N2CCc3c2ccc(-c2cn(C)c4ncnc(N)c24)c3F)n1
# Outline: as §1
# nilotinib = compound: Cc1cn(-c2cc(NC(=O)c3ccc(C)c(Nc4nccc(-c5cccnc5)n4)c3)cc(C(F)(F)F)c2)cn1 [nilotinib]
# Outline: as §1
# [2] = compound: Cc1nc(Nc2n[nH]c3c2CN(C(=O)N[C@H](CN(C)C)c2ccccc2)C3(C)C)c2sccc2n1
# Outline: as §1
# dasatinib = compound: Cc1nc(Nc2ncc(C(=O)Nc3c(C)cccc3Cl)s2)cc(N2CCN(CCO)CC2)n1 [dasatinib]
# Outline: as §1
# [3] = compound: Cc1ncc(-c2ccnc(Nc3ccc(S(C)(=O)=O)cc3)n2)n1C(C)C
# Outline: as §1
# [4] = compound: Cn1cc(-c2ccc3c(c2)CCN3C(=O)Cc2cccc(C(F)(F)F)c2)c2c(N)ncnc21
# Outline: as §1
# [5] = compound: Cn1cc(-c2ccc3nnc(C(F)(F)c4ccc5ncccc5c4)n3n2)cn1
# Outline: as §1
# tipifarnib = compound: Cn1cncc1[C@@](N)(c1ccc(Cl)cc1)c1ccc2c(c1)c(-c1cccc(Cl)c1)cc(=O)n2C [tipifarnib]
# Outline: as §1
# mubritinib = compound: FC(F)(F)c1ccc(/C=C/c2nc(COc3ccc(CCCCn4ccnn4)cc3)co2)cc1 [mubritinib]
# Outline: as §1
# UniProt Q13586, sequence (Q13586 whole entry, looked up): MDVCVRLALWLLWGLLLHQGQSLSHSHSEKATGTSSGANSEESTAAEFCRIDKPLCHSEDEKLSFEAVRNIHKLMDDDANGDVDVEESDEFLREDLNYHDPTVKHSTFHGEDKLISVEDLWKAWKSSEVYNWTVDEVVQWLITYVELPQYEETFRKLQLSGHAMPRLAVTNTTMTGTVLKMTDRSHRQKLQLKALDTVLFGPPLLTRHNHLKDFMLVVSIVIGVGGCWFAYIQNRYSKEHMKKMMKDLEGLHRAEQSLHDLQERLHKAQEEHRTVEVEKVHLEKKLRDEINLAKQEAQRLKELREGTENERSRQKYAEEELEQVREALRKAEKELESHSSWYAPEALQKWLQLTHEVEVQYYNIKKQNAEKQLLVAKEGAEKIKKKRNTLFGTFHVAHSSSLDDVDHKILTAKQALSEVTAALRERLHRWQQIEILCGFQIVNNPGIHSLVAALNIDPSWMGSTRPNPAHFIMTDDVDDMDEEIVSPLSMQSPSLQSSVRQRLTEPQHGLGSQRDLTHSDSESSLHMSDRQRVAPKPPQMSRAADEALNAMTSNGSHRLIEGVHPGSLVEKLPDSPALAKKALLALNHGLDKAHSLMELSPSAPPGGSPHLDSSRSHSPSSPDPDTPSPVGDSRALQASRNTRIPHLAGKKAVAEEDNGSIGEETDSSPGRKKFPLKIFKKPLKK
# UniProt O76094, sequence (O76094 whole entry, looked up): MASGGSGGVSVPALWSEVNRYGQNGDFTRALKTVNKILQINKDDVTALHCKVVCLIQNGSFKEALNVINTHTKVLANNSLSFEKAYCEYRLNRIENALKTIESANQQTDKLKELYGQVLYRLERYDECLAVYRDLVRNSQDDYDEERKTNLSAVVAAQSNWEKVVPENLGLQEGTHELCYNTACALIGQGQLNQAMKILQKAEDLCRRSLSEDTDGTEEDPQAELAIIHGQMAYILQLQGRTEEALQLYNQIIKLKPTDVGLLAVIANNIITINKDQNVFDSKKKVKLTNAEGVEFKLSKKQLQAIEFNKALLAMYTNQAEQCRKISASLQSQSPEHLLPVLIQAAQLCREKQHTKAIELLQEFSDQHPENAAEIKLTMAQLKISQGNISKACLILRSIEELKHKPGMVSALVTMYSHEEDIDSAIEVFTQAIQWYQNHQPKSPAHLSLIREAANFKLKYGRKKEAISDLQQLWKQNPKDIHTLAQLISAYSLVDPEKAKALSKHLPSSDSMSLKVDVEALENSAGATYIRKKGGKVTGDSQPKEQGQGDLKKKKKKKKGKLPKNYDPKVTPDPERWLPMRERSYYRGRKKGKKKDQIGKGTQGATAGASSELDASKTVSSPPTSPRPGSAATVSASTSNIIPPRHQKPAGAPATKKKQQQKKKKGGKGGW
# UniProt P62072, sequence (P62072 whole entry, looked up): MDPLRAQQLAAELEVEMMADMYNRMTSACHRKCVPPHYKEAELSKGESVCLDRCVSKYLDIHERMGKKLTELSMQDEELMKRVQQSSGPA
# UniProt P05455, sequence (P05455 whole entry, looked up): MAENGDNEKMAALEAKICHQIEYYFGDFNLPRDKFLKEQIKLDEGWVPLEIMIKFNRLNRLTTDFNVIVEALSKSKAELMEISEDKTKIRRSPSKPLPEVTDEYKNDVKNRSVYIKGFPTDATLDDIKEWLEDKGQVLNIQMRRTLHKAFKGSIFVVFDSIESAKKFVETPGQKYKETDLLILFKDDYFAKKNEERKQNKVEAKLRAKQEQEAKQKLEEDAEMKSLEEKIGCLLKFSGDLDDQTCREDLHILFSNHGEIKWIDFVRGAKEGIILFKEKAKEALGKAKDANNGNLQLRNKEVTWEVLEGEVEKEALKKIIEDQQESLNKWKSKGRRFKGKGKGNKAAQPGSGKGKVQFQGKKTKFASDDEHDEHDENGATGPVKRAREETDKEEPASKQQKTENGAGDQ
# UniProt Q66K14, sequence (Q66K14 whole entry, looked up): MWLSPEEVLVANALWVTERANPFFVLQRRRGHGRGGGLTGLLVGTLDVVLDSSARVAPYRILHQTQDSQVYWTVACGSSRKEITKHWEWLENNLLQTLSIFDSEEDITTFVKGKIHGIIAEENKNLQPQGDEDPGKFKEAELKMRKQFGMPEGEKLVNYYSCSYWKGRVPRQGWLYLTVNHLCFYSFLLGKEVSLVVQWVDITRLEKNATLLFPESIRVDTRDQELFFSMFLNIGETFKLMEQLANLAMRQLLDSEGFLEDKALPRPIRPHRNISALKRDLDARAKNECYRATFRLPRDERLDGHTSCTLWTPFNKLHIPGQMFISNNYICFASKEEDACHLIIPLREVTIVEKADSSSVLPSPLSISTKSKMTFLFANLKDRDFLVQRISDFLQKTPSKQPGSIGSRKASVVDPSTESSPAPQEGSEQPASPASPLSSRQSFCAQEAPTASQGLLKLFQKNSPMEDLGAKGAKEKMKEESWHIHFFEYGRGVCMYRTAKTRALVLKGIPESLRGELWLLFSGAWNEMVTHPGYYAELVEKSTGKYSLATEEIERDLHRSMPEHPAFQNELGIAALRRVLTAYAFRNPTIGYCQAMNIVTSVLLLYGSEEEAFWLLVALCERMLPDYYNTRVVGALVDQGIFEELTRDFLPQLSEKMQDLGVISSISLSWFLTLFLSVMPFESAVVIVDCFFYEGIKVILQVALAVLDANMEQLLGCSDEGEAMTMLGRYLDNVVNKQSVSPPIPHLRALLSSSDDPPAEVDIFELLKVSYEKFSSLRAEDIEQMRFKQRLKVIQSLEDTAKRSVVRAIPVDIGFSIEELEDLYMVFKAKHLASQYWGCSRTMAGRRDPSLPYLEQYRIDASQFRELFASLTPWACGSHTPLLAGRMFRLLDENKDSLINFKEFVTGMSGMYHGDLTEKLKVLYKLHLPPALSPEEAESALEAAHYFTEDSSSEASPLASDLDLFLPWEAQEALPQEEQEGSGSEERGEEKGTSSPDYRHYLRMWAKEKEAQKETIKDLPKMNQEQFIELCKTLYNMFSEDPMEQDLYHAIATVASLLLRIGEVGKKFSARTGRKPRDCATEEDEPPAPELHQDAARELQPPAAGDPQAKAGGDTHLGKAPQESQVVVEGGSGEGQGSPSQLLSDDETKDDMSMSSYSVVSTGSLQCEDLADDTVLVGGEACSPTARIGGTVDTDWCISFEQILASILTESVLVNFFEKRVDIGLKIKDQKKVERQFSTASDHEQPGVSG
# UniProt Q00059, sequence (Q00059 whole entry, looked up): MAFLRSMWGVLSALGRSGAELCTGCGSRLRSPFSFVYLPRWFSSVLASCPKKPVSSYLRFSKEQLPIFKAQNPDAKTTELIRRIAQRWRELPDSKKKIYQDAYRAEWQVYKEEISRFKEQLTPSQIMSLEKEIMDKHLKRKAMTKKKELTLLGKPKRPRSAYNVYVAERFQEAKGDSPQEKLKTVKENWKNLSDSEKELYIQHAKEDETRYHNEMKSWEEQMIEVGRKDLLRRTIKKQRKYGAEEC
# UniProt Q7L7X3, sequence (Q7L7X3 whole entry, looked up): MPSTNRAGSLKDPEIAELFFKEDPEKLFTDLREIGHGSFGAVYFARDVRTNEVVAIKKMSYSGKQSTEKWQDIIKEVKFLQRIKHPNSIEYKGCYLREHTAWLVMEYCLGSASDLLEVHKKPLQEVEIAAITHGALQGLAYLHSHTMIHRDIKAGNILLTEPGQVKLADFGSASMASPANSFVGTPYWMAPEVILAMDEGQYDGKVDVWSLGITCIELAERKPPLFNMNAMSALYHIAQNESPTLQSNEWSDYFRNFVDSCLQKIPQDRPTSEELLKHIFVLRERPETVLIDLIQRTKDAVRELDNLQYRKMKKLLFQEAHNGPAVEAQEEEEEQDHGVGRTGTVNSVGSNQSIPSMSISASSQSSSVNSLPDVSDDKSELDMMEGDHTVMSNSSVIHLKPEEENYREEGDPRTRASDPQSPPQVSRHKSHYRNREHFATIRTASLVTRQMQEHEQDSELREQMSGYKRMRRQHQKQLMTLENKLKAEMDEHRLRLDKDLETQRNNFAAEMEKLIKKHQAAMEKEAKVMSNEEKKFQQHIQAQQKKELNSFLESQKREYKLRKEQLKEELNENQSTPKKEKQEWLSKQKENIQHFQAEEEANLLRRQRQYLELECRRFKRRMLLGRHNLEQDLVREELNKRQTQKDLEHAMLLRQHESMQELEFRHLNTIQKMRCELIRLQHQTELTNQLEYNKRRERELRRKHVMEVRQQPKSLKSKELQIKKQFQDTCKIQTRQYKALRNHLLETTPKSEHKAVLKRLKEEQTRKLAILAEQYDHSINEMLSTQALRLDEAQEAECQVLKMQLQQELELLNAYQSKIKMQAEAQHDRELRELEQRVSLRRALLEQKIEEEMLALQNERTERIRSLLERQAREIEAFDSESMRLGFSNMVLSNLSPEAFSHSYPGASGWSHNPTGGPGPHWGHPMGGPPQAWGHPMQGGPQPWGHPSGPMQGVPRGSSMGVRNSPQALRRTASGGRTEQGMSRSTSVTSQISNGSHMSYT
# UniProt Q9BVV7, sequence (Q9BVV7 whole entry, looked up): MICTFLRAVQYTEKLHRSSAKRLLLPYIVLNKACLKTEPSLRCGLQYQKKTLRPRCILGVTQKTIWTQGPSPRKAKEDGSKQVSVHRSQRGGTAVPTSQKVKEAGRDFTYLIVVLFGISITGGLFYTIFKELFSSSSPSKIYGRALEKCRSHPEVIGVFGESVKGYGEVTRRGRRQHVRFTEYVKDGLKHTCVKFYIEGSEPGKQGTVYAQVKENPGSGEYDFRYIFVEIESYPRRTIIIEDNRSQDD
# UniProt Q16385, sequence (Q16385 whole entry, looked up): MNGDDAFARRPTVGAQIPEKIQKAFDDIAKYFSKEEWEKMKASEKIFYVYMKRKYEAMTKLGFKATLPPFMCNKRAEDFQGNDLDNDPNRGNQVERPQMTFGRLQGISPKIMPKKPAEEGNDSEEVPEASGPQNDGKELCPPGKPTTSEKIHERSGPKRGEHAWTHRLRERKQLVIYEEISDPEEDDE
# UniProt O60493, sequence (O60493 whole entry, looked up): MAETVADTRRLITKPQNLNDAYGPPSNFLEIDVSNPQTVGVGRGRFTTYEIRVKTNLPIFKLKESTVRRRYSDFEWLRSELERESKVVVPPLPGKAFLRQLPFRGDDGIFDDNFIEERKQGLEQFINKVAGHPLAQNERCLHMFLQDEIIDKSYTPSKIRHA
Target,log2 fold change (bafetinib),log2 fold change [1],log2 fold change (nilotinib),log2 fold change [2],log2 fold change (dasatinib),log2 fold change [3],log2 fold change [4],log2 fold change [5],log2 fold change (tipifarnib),log2 fold change (mubritinib)
TAOK3 (UniProt Q9H2K8),-0.066,0.012,-0.05,0.03,-0.048,-0.048,0.025,-0.009,-0.026,0.018
SPR (UniProt P35270),-0.062,-0.102,-0.04,-0.012,0.467 (active),-0.029,0.144,0.298,0.499 (active),-0.083
SLC25A38 (UniProt Q96DW6),-0.08,-0.03,-0.03,0.023,0.143,-0.114,0.022,0.019,0.043,0.052
SLC6A6 (UniProt P31641),-0.001,-0.018,0.064,-0.015,-0.069,0.068,-0.011,-0.006,0.002,0.024
SSX2 (UniProt Q16385),-0.098,-0.011,0.003,-0.061,0.014,-0.042,-0.039,0.012,-0.015,-0.048
SQSTM1 (UniProt Q13501),-0.138,0.056,0.042,-0.227,-0.006,0.172,0.001,0.022,0.186,0.034
TIMM21 (UniProt Q9BVV7),-0.149,0.058,-0.011,-0.014,0.011,-0.003,0.025,0.074,0.055,-0.011
TBC1D23 (UniProt Q9NUY8),-0.141,0.041,-0.113,-0.032,-0.155,-0.056,0.025,0.006,0.003,-0.011
SUCLA2 (UniProt Q9P2R7),0,-0.065,-0.098,0.057,-0.149,-0.04,0.005,0.038,-0.01,-0.697 (active)
TAOK1 (UniProt Q7L7X3),-0.056,0.025,0.007,-0.023,-0.014,-0.03,0.043,-0.026,0.067,0.078
SRP72 (UniProt O76094),0.05,0.048,-0.117,-0.03,-0.186,0.108,-0.052,-0.052,-0.148,-0.036
SRSF7 (UniProt Q16629),0.073,-0.055,0.156,-0.642 (active),0.171,0.044,-0.177,-0.126,0.181,-0.128
STIM1 (UniProt Q13586),-0.143,0,0.002,-0.01,-0.006,-0.025,0.028,0.01,0.012,0.016
SMARCAD1 isoform 2 (UniProt Q9H4L7),0.067,0.014,0.049,-0.056,-0.131,-0.049,0.088,0.034,-0.144,0.241
TELO2 (UniProt Q9Y4R8),0.069,0.158,-0.023,-0.041,-0.039,0.039,-0.058,0.046,-0.185,0.103
TFAM (UniProt Q00059),0.034,0.013,-0.025,0.023,0.077,0.003,-0.048,-0.038,0.039,-0.068
SSR4 (UniProt P51571),-0.011,-0.057,-0.001,0.021,-0.028,-0.005,0.067,0.026,-0.063,0.003
SURF1 (UniProt Q15526),-0.184,-0.042,-0.065,0.028,-0.028,0.011,0.021,0.019,-0.061,0.042
SRFBP1 (UniProt Q8NEF9),0.075,-0.014,0.303,-0.031,0.095,-0.066,-0.163,-0.044,0.177,-0.129
SYNE2 isoform 2 (UniProt Q8WXH0),-0.008,0.031,-0.115,0.006,-0.019,-0.069,0.153,0.027,-0.029,0.233
SNX3 (UniProt O60493),0.01,0.032,-0.034,0.035,-0.163,-0.339 (active),-0.03,0.001,0.019,-0.108
SLC25A36 (UniProt Q96CQ1),-0.049,-0.003,-0.01,0.182,-0.136,-0.138,0.033,-0.004,-0.075,-0.078
THYN1 (UniProt Q9P016),0.009,-0.028,-0.021,0.044,-0.097,-0.009,-0.015,0.013,-0.036,0.031
SUOX (UniProt P51687),-0.084,-0.181,0.063,0.013,0,-0.066,-0.015,0.063,0.019,0.032
TIMM10 (UniProt P62072),-0.081,0.027,0.014,0.005,0.114,-0.027,-0.05,0.153,0.048,-0.024
TIMM10B (UniProt Q9Y5J6),0.4,-0.138,0.006,-0.04,0.138,-0.052,0.01,0.224,-0.001,0.065
TBC1D9B (UniProt Q66K14),-0.262,-0.042,-0.055,0.053,-0.156,-0.034,0.07,-0.06,0.019,0.203
STARD9 (UniProt Q9P2P6),0.012,-0.029,0.016,0.157,0.091,0.002,0.076,0.047,0.07,0.129
SLC7A6 (UniProt Q92536),0.042,0.029,0.046,0.008,0.04,-0.007,0.024,-0.087,-0.016,0.049
SSB (UniProt P05455),-0.022,-0.018,-0.057,-0.125,-0.06,-0.123,-0.048,-0.02,0.051,-0.111

# Reference: the supplement of paper PMC10849652
